Experimental data: PubChem BioAssay (NCATS)
Results filed as inconclusive are left out. Activity calls are given as the source filed them. The call rests on the fitted dose curve; in most records, active means well fitted curve in the direction sought with a large enough effect; inconclusive means small, poorly fitted or top-dose-only effect, or another doubt; inactive means no such curve, though single readings can be large; an effect the other way counts as inactive or inconclusive.

Columns and labels:
[1] = qHTS of pediatric cancer cell lines to identify multiple opportunities for drug repurposing: Primary screen for U-2 OS cells (AID 1347096); further: nearly all actives have a fitted effect of over 50% in size
Procedure, shortened: (§1)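 Cells (500-1,000/well) rested 5 h, then received compounds for 48 h; metabolically active cells were measured by CellTiter-Glo luminescence. Final concentrations spanned up to 46 µM (MIPE, 11-point) or 0.59 nM-46 µM (NPC, 8-point) in primary screens, 11-point in follow-ups.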

[2] = qHTS of pediatric cancer cell lines to identify multiple opportunities for drug repurposing: Primary screen for Saos-2 cells (AID 1347097); further: nearly all actives have a fitted effect of over 40% in size
Procedure, shortened: (§2)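 Following a 5-hour attachment period, cells at 500-1,000/well received compounds and were cultured for 48 hours. CellTiter-Glo was added and luminescence read to estimate viable, metabolically active cells.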

[3] = qHTS of pediatric cancer cell lines to identify multiple opportunities for drug repurposing: Primary screen for SK-N-SH cells (AID 1347098);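 further: DMSO served as neutral control and bortezomib at 2.3 µM as positive control; nearly all actives have a fitted effect of over 65% in size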
Procedure, shortened: as §1

[4] = qHTS of pediatric cancer cell lines to identify multiple opportunities for drug repurposing: Primary screen for NB1643 cells (AID 1347099); further: nearly all actives have a fitted effect of over 50% in size
Procedure, shortened: as §2

[5] = qHTS of pediatric cancer cell lines to identify multiple opportunities for drug repurposing: Primary screen for LAN-5 cells (AID 1347100)
Procedure, shortened: as §1

[6] = qHTS of pediatric cancer cell lines to identify multiple opportunities for drug repurposing: Primary screen for BT-12 cells (AID 1347101); further: nearly all actives have a fitted effect of over 25% in size
Procedure, shortened: as §1

[7] = qHTS of pediatric cancer cell lines to identify multiple opportunities for drug repurposing: Primary screen for Rh18 cells (AID 1347102); further: nearly all actives have a fitted effect of over 65% in size
Procedure, shortened: as §1

[8] = qHTS of pediatric cancer cell lines to identify multiple opportunities for drug repurposing: Primary screen for OHS-50 cells (AID 1347103); further: nearly all actives have a fitted effect of over 40% in size
Procedure, shortened: as §1

[9] = qHTS of pediatric cancer cell lines to identify multiple opportunities for drug repurposing: Primary screen for RD cells (AID 1347104); further: nearly all actives have a fitted effect of over 55% in size
Procedure, shortened: as §2

[10] = qHTS of pediatric cancer cell lines to identify multiple opportunities for drug repurposing: Primary screen for MG 63 (6-TG R) cells (AID 1347105); further: nearly all actives have a fitted effect of over 50% in size
Procedure, shortened: as §2

Measured: Potency

CCOC(=O)[C@H](CCc1ccccc1)N[C@@H](C)C(=O)N1[C@H](C(=O)O)C[C@@H]2CCC[C@@H]21
inactive: [1] | [2] | [3] | [4] | [5] | [6] | [7] | [8] | [9] | [10]

c1ccc(CC2=NCCN2)cc1
inactive: [1] | [2] | [3] | [4] | [5] | [6] | [7] | [8] | [9] | [10]

NS(=O)(=O)Cc1noc2ccccc12
inactive: [1] | [2] | [3] | [4] | [5] | [6] | [7] | [8] | [9] | [10]

O=C(O)c1ccc(S(=O)(=O)N(Cl)Cl)cc1
inactive: [1] | [2] | [3] | [4] | [5] | [6] | [7] | [8] | [9] | [10]

Cc1cccc(C)c1NC(=O)CN1CCCCCC1
inactive: [1] | [2] | [3] | [4] | [5] | [6] | [7] | [8] | [9] | [10]

O=C1OC(CN2CCOCC2)CN1/N=C/c1ccc([N+](=O)[O-])o1 (stereo unspecified)
inactive: [1] | [2] | [3] | [4] | [5] | [6] | [7] | [8] | [9] | [10]

Nc1ccc(S(=O)(=O)Nc2cnc3ccccc3n2)cc1
inactive: [1] | [2] | [3] | [4] | [5] | [6] | [7] | [8] | [9] | [10]

Cc1cc2c(OCC(CNC(C)(C)C)OC(=O)c3ccccc3)cccc2[nH]1 (stereo unspecified)
inactive: [1] | [2] | [3] | [4] | [5] | [6] | [7] | [8] | [9] | [10]

CC(C)NCC(O)c1ccc2ccccc2c1 (stereo unspecified)
inactive: [1] | [2] | [3] | [4] | [5] | [6] | [7] | [8] | [9] | [10]

Cc1cc(-c2ccccc2)nnc1NCCN1CCOCC1
inactive: [1] | [2] | [3] | [4] | [5] | [6] | [7] | [8] | [9] | [10]

O=C1C(O)=C(O)C(=O)C(O)=C1O
inactive: [1] | [2] | [3] | [4] | [5] | [6] | [7] | [8] | [9] | [10]

CN(C)CCOC(=O)C(c1ccccc1)C1(O)CCCC1 (stereo unspecified)
inactive: [1] | [2] | [3] | [4] | [5] | [6] | [7] | [8] | [9] | [10]

COc1ccc(/C=N/NC(=O)c2ccncc2)cc1OC
inactive: [1] | [2] | [3] | [4] | [6] | [7] | [8] | [9] | [10]

Cc1cc(CC(=O)O)c(C)n1-c1ccc(Cl)cc1
inactive: [1] | [2] | [3] | [4] | [6] | [7] | [8] | [9] | [10]

CCOc1ccc(NC(C)=O)cc1
inactive: [1] | [2] | [3] | [4] | [5] | [6] | [7] | [8] | [9] | [10]

COc1cc(C(=O)N2CCCCCCC2)cc(OC)c1OC
inactive: [1] | [2] | [3] | [4] | [5] | [6] | [7] | [8] | [9] | [10]

COP(=O)(OC)OC(c1ccc(Cl)cc1)P(=O)(OC)OC (stereo unspecified)
inactive: [1] | [2] | [3] | [4] | [5] | [6] | [8] | [9] | [10]

CC(C)[C@@H]1CC[C@@H](C)CC1=O
inactive: [1] | [2] | [3] | [4] | [6] | [7] | [8] | [9] | [10]

CC(C)Nc1cccnc1N1CCN(C(=O)c2cc3cc(NS(C)(=O)=O)ccc3[nH]2)CC1
inactive: [1] | [2] | [3] | [4] | [5] | [6] | [7] | [9] | [10]

NC(=S)N/N=C/c1cccnc1
inactive: [1] | [2] | [3] | [4] | [6] | [7] | [8] | [9] | [10]

CCCCC(CC)COC(=O)/C=C/c1ccc(OC)cc1 (stereo unspecified)
inactive: [1] | [2] | [3] | [4] | [5] | [6] | [7] | [9] | [10]

CCCCNC(=O)NS(=O)(=O)c1ccc(N)cc1
inactive: [1] | [2] | [3] | [4] | [5] | [6] | [8] | [9] | [10]

CCCCCCCCCCCCCCC[C@H](O)[C@@H](N)CO
inactive: [1] | [2] | [3] | [4] | [6] | [7] | [8] | [9] | [10]
